Reference: PubChem BioAssay AID1030 (National Center for Advancing Translational Sciences (NCATS), 2008)
Values joined by “and” are separate entries in the source; they are usually repeats but may differ in a detail not shown here. Equal entries are not always repeated. Hit rate of the full screen: of about 220,000 compounds, about 16,000 (7.3%) were called active. Roughly 25% stayed inconclusive and do not appear here. Calls follow the shape of the dose curve; as a rule, active = well fitted inhibition curve with a large enough effect (not every such curve was filed as active); inconclusive = small, poorly fitted or top-dose-only effect, or another doubt; inactive = no such curve, though single readings can be large or run the other way. The entries come from a sample that favours actives as a whole. Where a call stands in place of a potency, no number is given.

target: Aldehyde dehydrogenase 1A1 (Homo sapiens) (UniProt P00352); test: qHTS Assay for Inhibitors of Aldehyde Dehydrogenase 1 (ALDH1A1); conditions: Purified ALDH1A1, NADH fluorescence, propionaldehyde substrate; series mostly up to 75.3 µM
Sequence (P00352 whole entry, looked up): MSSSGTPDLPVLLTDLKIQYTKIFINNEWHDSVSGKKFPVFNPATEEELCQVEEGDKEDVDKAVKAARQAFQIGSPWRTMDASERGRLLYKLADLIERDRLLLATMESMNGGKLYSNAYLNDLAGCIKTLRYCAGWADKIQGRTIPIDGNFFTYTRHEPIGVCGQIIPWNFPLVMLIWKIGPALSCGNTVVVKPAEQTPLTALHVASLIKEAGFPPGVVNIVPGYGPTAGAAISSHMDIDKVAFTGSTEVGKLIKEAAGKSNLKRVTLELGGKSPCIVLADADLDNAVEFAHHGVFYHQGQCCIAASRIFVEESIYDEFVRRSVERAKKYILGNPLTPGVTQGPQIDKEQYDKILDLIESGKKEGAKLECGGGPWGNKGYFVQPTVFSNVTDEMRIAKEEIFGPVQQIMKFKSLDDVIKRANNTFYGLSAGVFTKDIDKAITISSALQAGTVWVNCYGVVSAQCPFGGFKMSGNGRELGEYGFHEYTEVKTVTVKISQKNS
Potency is read from the fitted curve at half-maximal effect.

Row | SMILES | Potency | activity, negative = inhibition
1 | Cc1ccc(-n2c(C)cc(/C=C(\C#N)C(=O)NCC3CCCO3)c2C)cc1 (configuration not stated) | 3.16 µM (active) | 
2 | O=C(Cc1ccc([N+](=O)[O-])cc1)N/N=C/c1ccco1 | inactive | 
3 | CCN(CC)CCNC(=O)c1ccc(NC(=O)c2c(F)cccc2Cl)cc1 | inactive | 
4 | COc1ccc(C2CC(c3cccs3)Nc3nnnn32)cc1 (configuration not stated) | inactive | 
5 | CC(C)c1cnc(NC(=O)Cc2ccccc2)s1 | inactive | 
6 | CCC1CO/C(=C(\C(=C(Cl)Cl)N2CCOCC2)[N+](=O)[O-])N1 (configuration not stated) | inactive | 
7 | Cc1cc(C(=O)COC(=O)c2cccs2)c(C)n1-c1c(C)n(C)n(-c2ccccc2)c1=O | 20 µM (active) | 
8 | NCCCC[C@@H]1NC(=O)[C@H](CCC(=O)O)NC(=O)c2cc([N+](=O)[O-])cc(I)c2NCC[C@@H](C(N)=O)NC1=O | inactive | 
9 | COc1cc(/C=N\NC(=O)C2C(=O)NCC2c2ccccc2)cc(OC)c1O (configuration not stated) | inactive | 
10 | COC(=O)c1ccc(NC(=S)NN2CCOCC2)cc1 | inactive | 
11 | CS(=O)(=O)N1CCN(c2ccc(C(=O)NC3C4CC5CC(C4)CC3C5)cc2[N+](=O)[O-])CC1 (configuration not stated) | 14.1 µM (active) | 
12 | O=C(NCc1ccccc1)C1=C[C@@H](C2CCCCC2)C[C@@H](OCc2ccc(CO)cc2)O1 | 12.6 µM (active) | 
13 | CC(C)(C)C(=O)CCN1C(=O)C2(OCCO2)c2ccccc21 | inactive | 
14 | CSc1ccccc1NC(=O)CN(C)CC(=O)Nc1ccc(Cl)cc1[N+](=O)[O-] | inactive | 
15 | Cc1ccc(N(CCC(=O)O)S(=O)(=O)c2cccc(C(F)(F)F)c2)cc1 | inactive | 
16 | CCN(CC)CCNS(=O)(=O)c1ccc(/C=C/C(=O)O)cc1 | inactive | 
17 | N/C(=N\S(=O)(=O)c1ccc(Cl)cc1)N1CCOCC1 | inactive | 
18 | CC(C)(C)NCC(O)COc1cccc2[nH]c(=O)[nH]c12 (configuration not stated) | inactive | 
19 | C=CCOCCN(C)C1=NS(=O)(=O)c2ccccc21 | inactive | 
20 | COc1cccc(C2/C(=C(/O)c3ccncc3)C(=O)C(=O)N2CCCN(C)C)c1 (configuration not stated) | inactive | 
21 | Cc1cccc(NC(=S)NCCc2ccc(F)cc2)c1C | inactive | 
22 | COC(=O)c1cc(=O)n(-c2c(Cl)cc(C(F)(F)F)cc2Cl)[nH]1 | inactive | 

Row | SMILES | Potency | activity, negative = inhibition
23 | NC(=O)c1nnsc1-c1ccc(-c2snnc2C(N)=O)cc1 | inactive | 
24 | COc1ccc(/C=C(\C#N)C(=O)ONC2=NCCCCC2)cc1 | 35.5 µM (active) | 
25 | COc1ccc2[nH]cc(CCNc3nc(-c4cccc(NS(C)(=O)=O)c4)nc4ccccc34)c2c1 | inactive | 
26 | Cc1ccc(N(C(=O)c2sc(C)nc2C)C(C(=O)NC(C)(C)C)c2ccncc2)cc1 (configuration not stated) | inactive | 
27 | CCOC(=O)CCNC(=O)N1CCCC(C(=O)c2ccccc2SC)C1 (configuration not stated) | inactive | 
28 | COC(=O)/C=C\C(=O)Nc1cccc([N+](=O)[O-])c1 | 0.178 µM (active) | 
29 | CN(C)c1ccc(/C=C/C(=O)c2ccc(C(C)(C)C)cc2)cc1[N+](=O)[O-] | inactive | 
30 | CCn1c2ccccc2c2cc(NC(=S)N3CCOCC3)ccc21 | inactive | 
31 | COc1ccc(C(CCN(Cc2ccc(OC)c(OC)c2)C(=O)CCl)c2ccccc2)cc1 (configuration not stated) | 3.55 µM (active) | 
32 | C=C1c2cc(CC)ccc2NC(=O)N1c1ccc(C)cc1 | inactive | 
33 | O=C1C[C@@H](O)[C@@H](O)[C@H]2[C@@H]3C(=O)N(Cc4ccc5c(c4)OCO5)C(=O)[C@@H]3CC[C@H]12 |  | -12% [at 13.5 µM] (inactive) and -15.2% [at 13.5 µM] (inactive)
34 | CC1CC(NC(=O)/C(C#N)=C/c2ccc[nH]2)CC(C)(C)C1 (configuration not stated) | inactive | 
35 | O=C(N/N=C/c1cc([N+](=O)[O-])ccc1O)/C(=C\c1cccs1)NC(=O)c1ccccc1 | inactive | 
36 | Cc1ccc(-n2nc3cc(Cl)c(NC(=O)c4ccco4)cc3n2)cc1 | inactive | 
37 | Cn1nnnc1-c1cc(Cl)cc(Cl)c1 | inactive | 
38 | CCC(=O)N1CCC(C(N)=O)(N2CCCCC2)CC1 | inactive | 
39 | Cn1c(=O)n(C)c2cc(NS(=O)(=O)c3ccc(F)cc3)ccc21 | inactive | 
40 | O=C(OCC(=O)N1CCN(C(=O)c2ccco2)CC1)c1ccccc1Cc1ccccc1 | inactive | 
41 | CC1CCCN(CCOCCOc2ccccc2-c2ccccc2)C1 (configuration not stated) | inactive | 
42 | CCCc1nc2ccccc2c(C(=O)OCC(=O)c2ccc3c(c2)NC(=O)CO3)c1CC | inactive | 
43 | CC(=O)c1ccc(-c2nnc(CCC(=O)N(C)Cc3cnc4ccccn34)o2)s1 | inactive | 
44 | S=c1[nH]nc(COc2ccccc2)n1-c1ccccc1 | inactive | 

Row | SMILES | Potency | activity, negative = inhibition
45 | CCOCCCNC(=S)N1CCC(NC(=O)C2CCCCC2)CC1 | inactive | 
46 | C/C(=N/NC(=O)c1ccn(C)n1)c1ccncc1 | inactive | 
47 | C/C(=C\c1ccco1)CN1CCC(N2CCC(C(=O)N3CCOCC3)CC2)CC1 | inactive | 
48 | CCSC1=NCCN1S(=O)(=O)c1ccc(F)cc1 | inactive | 
49 | CCOC(=O)n1c(SCC(=O)N(CC)CC)nc2ccccc21 | inactive | 
50 | COc1ccc(CC(=O)NC(C)CCc2ccccc2)cc1 (configuration not stated) | 2.51 µM (active) | 
51 | O=C(O)c1cccc(NC(=O)c2cc(-c3cccc(Cl)c3)nc3ccccc23)c1 | inactive | 
52 | COc1ccc(-c2nn3c(-c4ccccc4)nnc3s2)cc1OC | 25.1 µM (active) | 
53 | O=C(Nc1ccc(Cl)cc1)/C(=C1\CCCN1)[N+](=O)[O-] | inactive | 
54 | Cc1c(Cl)cnc(NC(=O)COC(=O)c2ccc(S(=O)(=O)NCc3ccco3)cc2)c1Cl | inactive | 
55 | Cc1cccc(N=Nc2c(C)[nH]n(-c3ccccc3)c2=O)c1 | inactive | 
56 | Cc1ccc(N=C2NC(=O)/C(=C/C=C/c3ccco3)S2)cc1C | 7.94 µM (active) | 
57 | CC(C(=O)NC1CCCC1)N(c1ccc(Oc2ccccc2)cc1)S(C)(=O)=O (configuration not stated) | inactive | 
58 | COc1ccccc1Oc1nc(-c2cccnc2)nc2ccccc12 | 20 µM (active) | 
59 | Cc1ccc(COc2ccc(C(=O)NN)cc2)cc1 | 1 µM (active) | 
60 | Cc1ccc(-n2c(C)cc(C(=O)CSc3nnc4ccccn34)c2C)cc1 | inactive | 
61 | COc1ccccc1CN(C)c1nnnn1-c1ccccc1 | inactive | 
62 | Cc1ccc(NC(=O)OCc2cncs2)cc1 | inactive | 
63 | Cc1nc(NC(=O)CN(C)S(=O)(=O)c2ccc(Cl)cc2)sc1C | inactive | 
64 | COCCN1C(=O)N[C@@H](CCc2ccccc2)[C@H](C(C)=O)[C@H]1C |  | 3.4% [at 13.5 µM] (inactive)
65 | COc1cc(NS(=O)(=O)c2ccc(NC(=O)CN3C(=O)c4ccccc4C3=O)cc2)ncn1 | inactive | 
66 | CCc1cc2cc(OC)ccc2nc1SCC(=O)Nc1cc(OC)c(OC)cc1C(=O)O | inactive | 

Row | SMILES | Potency | activity, negative = inhibition
67 | Cc1ccc2nc(C)cc(N/N=C/c3ccc(F)cc3)c2c1 | inactive | 
68 | c1ccc(-c2cc(N3CCCCC3)c3ccccc3n2)cc1 | inactive | 
69 | CN1CCN(C(=O)Cn2c(C(F)(F)F)nc3ccccc32)CC1 | inactive | 
70 | CCOCCc1c(O)nc(SCC(=O)NCc2ccco2)[nH]c1=O | inactive | 
71 | Cc1cc(C)c(C#N)c(SCC(=O)Nc2ccccc2)n1 | inactive | 
72 | Cc1cccc(C(=O)NCC(=O)OCC(=O)N2CC3(C)CC2CC(C)(C)C3)c1 (configuration not stated) | inactive | 
73 | CCn1c(CNS(=O)(=O)c2ccc(Cl)cc2)n[nH]c1=S | inactive | 
74 | Cc1ccc(C(=O)COC(=O)CCCC(=O)NC2CCCCC2)cc1[N+](=O)[O-] | inactive | 
75 | CCC(CC)NC(=O)CSc1nnc(-c2c[nH]c3ccccc23)o1 | inactive | 
76 | S=c1[nH]nc(-c2ccncc2)n1/N=C/c1ccccc1Cl | inactive | 
77 | COc1cc(OC)cc(-c2nc(=S)n3ccsc3n2)c1 | inactive | 
78 | S=C(NC1CCCCC1)NN1CCOCC1 | inactive | 
79 | CCNc1nc(-c2cc3ccccc3o2)cs1 | inactive | 
80 | CC(C)(C)NC(=O)c1ccc(Cn2cc(C(F)(F)F)ccc2=O)cc1 | inactive | 
81 | O=S1(=O)CCN2C(=N1)SC1=C2CCN(Cc2ccccc2)C1 | inactive | 
82 | Cc1ccc2c(c1)C1CN(C)CCC1N2C(=S)Nc1ccc(OC(F)F)cc1 (configuration not stated) | inactive | 
83 | O=C(CN1C(=O)/C(=C/c2ccccc2F)Sc2ccccc21)NCc1cccnc1 | 20 µM (active) | 
84 | Cc1cccc(CNc2cc(-c3ccccc3Cl)ncn2)c1 | inactive | 
85 | O=C1NC(c2cccc(Cl)c2)Nc2ccccc21 (configuration not stated) | inactive | 
86 | Cc1nc(C)c(C(=O)Nc2cccc(C)c2C)o1 | 17.8 µM (active) | 
87 | CCCCNC(=O)c1ccccc1NC(=O)c1ccccc1N(C)S(C)(=O)=O | 22.4 µM (active) | 
88 | CC(=O)N(CCCN(C)C)c1nc2ccc(C)cc2s1 | inactive | 

Row | SMILES | Potency | activity, negative = inhibition
89 | COC(=O)c1cc2c(ccn2C)n1C | inactive | 
90 | CCc1nc(C)cn1S(=O)(=O)c1cc(OC)c(C)cc1C | inactive | 
91 | O=C(N/N=C/c1ccc2c(c1)OCO2)c1ccc(Cn2cc([N+](=O)[O-])cn2)o1 | inactive | 
92 | CNCC(O)CN1CCN(c2ccccc2OC)CC1 (configuration not stated) | inactive | 
93 | Cc1cccc(C)c1NC(=O)C1(C)c2cccc[n+]2CC(=O)N1Cc1cccs1 (configuration not stated) | inactive | 
94 | O=C(CNC(=O)c1cc(=O)[nH]c2ccccc12)Nc1ccc(F)c(F)c1 | inactive | 
95 | CN1CCN(CC(=O)Nc2cccc([N+](=O)[O-])c2)CC1 | inactive | 
96 | Cn1c(=O)c2c(nc(OCc3cccnc3)n2Cc2ccccc2)n(C)c1=O | 10 µM (active) | 
97 | O=C(NCc1ccco1)c1nn2cccnc2c1Cl | inactive | 
98 | Cc1noc(C)c1S(=O)(=O)Nc1cc(C(F)(F)F)ccc1N1CCOCC1 | inactive | 
99 | NC(=O)CC[C@@H]1NC(=O)[C@H](CO)NC(=O)c2cc([N+](=O)[O-])cc(I)c2NCC[C@@H](C(N)=O)NC1=O | 12.6 µM (active) | 
100 | O=C(/C=C/c1cn(-c2ccccc2)nc1-c1ccc2c(c1)OCCO2)NCCCN1CCOCC1 | inactive | 
101 | CSc1nc(C)nc(C2CC2)c1C#N | inactive | 
102 | COc1ccc(C(=O)Nc2ccc(S(=O)(=O)NC(C)C)cc2)cc1 | inactive | 
103 | Cn1c(=O)[nH]c(=O)c2c1nc(N1CCCCCC1)n2CC(=O)c1ccccc1 | inactive | 
104 | O=C(CC1CCCCC1)NCc1ccco1 | inactive | 
105 | CCOC(=O)Cc1cc(=O)[nH]c(=O)[nH]1 | inactive | 
106 | Cc1ccc(Oc2ccc3c(c2)C(=O)N(c2cccc4cccnc24)C3=O)cc1 | 11.2 µM (active) | 
107 | C/C(=N/NC(=O)c1ccc(Br)o1)c1ccc(C)o1 | inactive | 
